Shown are actives, neighbours in structure and some others; about 3.7% of the full set was active somewhere.
Rv3671c protease: inhibits the M. tuberculosis serine protease Rv3671c; inhibition, % at 5.96 µM; P9WHR9; hit rate 0.048% among 320,000; AID 2606; in the data active = inhibition above about 38%;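 also: extracellular domain of Rv3671c used as enzyme; 0% = enzyme with DMSO and 100% = no enzyme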
FadD28 FP inh: inhibitors of Mycobacterium tuberculosis FadD28 bisubstrate binding; inhibition, % at 12.5 µM; FadD28 bisubstrate probe binding, fluorescence polarization; hit rate 0.22% among 360,000; in the data active = inhibition above about 8.5%, passing the limit was not always enough
Mtb bLac sens: beta-lactam sensitization of Mtb H37Rv. M. tuberculosis H37Rv growth with meropenem, percent inhibition. inhibition, % at 25 µM. hit rate 0.27% among 330,000. AID 434955; call rule not given here;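 also: growth measured after seven days incubation then overnight dye step; 0% = bacteria only wells and 100% = bacteria with antibiotic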
Mtb FBA inh: Mtb fructose-bisphosphate aldolase inhibition | inhibition, % at 1 µM | hit rate 2.3% among 360,000 | AID 588726 | P9WQA3 | purified M. tuberculosis FBA, fluorescence read-out; in the data active = inhibition above about 27%;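 also: 0% = vehicle and 100% = reference inhibitor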
Mtb UGM inh: inhibitors of M. tuberculosis UDP-galactopyranose mutase; P9WIQ1; purified UGM, fluorescence polarization probe displacement; inhibition, % at 10 µM; hit rate 0.06% among 320,000; AID 504406; in the data active = inhibition above about 10%, passing the limit was not always enough
Target sequence (P9WIQ1 whole entry, looked up): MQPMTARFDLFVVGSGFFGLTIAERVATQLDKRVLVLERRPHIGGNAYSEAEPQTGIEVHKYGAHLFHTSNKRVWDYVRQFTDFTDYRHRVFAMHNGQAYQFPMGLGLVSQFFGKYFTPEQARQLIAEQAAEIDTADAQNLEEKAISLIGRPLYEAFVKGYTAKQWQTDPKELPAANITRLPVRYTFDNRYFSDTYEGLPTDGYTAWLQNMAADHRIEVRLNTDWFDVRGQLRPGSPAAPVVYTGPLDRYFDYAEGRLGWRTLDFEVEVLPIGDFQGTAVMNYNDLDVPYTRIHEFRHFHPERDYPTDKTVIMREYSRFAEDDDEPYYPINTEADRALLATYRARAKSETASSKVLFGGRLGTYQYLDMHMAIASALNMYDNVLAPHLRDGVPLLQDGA
GDH-TPI inh: counter-screen for M. tuberculosis FBA inhibitors: GDH-TPI coupled enzymes. hit rate 1.2% among 360,000. GDH-TPI coupled enzyme counterscreen, NADH absorbance. inhibition, % at 4.8 µM. AID 588335; in the data active = inhibition above about 30%;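 also: 0% = DMSO wells and 100% = wells lacking the enzyme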
Active calls of the source: *; u = inconclusive; x = no result given; + = active, no number.

SMILES	Rv3671c protease	FadD28 FP inh	Mtb bLac sens	Mtb FBA inh	Mtb UGM inh	GDH-TPI inh
CCCSc1nc2sc3c(c2c(=O)[nH]1)CCN(Cc1ccccc1)C3	-9	-8	5	86*	-2	8
COc1ccc(/C=N/Nc2nn3cnnc3c3ccccc23)cc1	6	-4	1	-3	0	35*
CCOC(=O)C1CCCN(C(=O)c2cccc(OC(F)(F)F)c2)CC1 (configuration not stated)	x	-1	x	0	x	8
COc1cc2c(cc1O)CC[n+]1cc3c(OC)c(OC)ccc3cc1-2	-1	0	2	-4	3	33*
CC(=O)c1ccc(N2CCN(C(=O)c3ccccc3SCC(=O)NCc3ccco3)CC2)c(F)c1	x	-1	x	6	x	17
CCCN(CC(=O)Nc1ccccc1C)C(=O)c1ccc(C(=O)c2ccccc2)cc1	5	0	-10	4	3	-7
c1ccc(CSc2nnc(-c3ccco3)n2Cc2ccco2)cc1	5	-5	-13	-1	-2	-2
CN1C(=O)C(CC(=O)O)S/C1=N\N=C\c1ccc(O)cc1O (configuration not stated)	8	0	-9	-1	3	52*
Cc1ccc(/C=N/NC(=O)c2nnn(-c3nonc3N)c2C(C)C)o1	2	-1	7	0	0	44*
Nc1ccc(C#Cc2ccc3c(=O)c4ccccc4oc3c2)cc1	-6	-2	0	14	-1	23
O=S(=O)(N/N=C\C=C\c1ccccc1)c1ccccc1	8	0	12	-5	-1	31*
COCCCNc1ccn2nc(-c3ccccc3)cc2n1	x	-1	x	21	x	7
CN(C)c1ccc(C(=O)N/N=C/C23CC[C@@H](O)CC2(O)CC[C@@H]2[C@@H]3CCC3(C)C(C4=CC(=O)OC4)CCC23O)cc1 (some centres not stated)	-2	0	-6	1	1	45*
CCCCOCCCn1c(N)c(C(=O)OCCOC)c2nc3ccccc3nc21	-10	-1	35	134*	-1	15
COc1ccc(/C=C(/NC(=O)c2ccccc2)c2nc3ccc(Cl)cc3[nH]2)cc1OC	-22	-2	6	3	7	36*
COc1ccccc1/C=N/NC(=O)c1ccc2c(c1)OCO2	7	-5	4	-5	0	28
N#CCC(=O)Nc1ccc(C(=O)OCC(=O)Nc2cccc(C(F)(F)F)c2)cc1	-118	11*	-1	3	-1	3
COc1cc(OC)c(OC)cc1/C=N/NC(=O)c1ccc(=O)n(C)c1	1	0	2	-1	3	54*
COc1cc(/C=N/N(C)c2ccccc2)cc(Cl)c1O	13	0	96	-4	0	40*
CCCCn1nc(C(=O)N(C)Cc2nc3ccccc3c(=O)[nH]2)c2ccccc2c1=O	x	-4	x	-1	x	0
C=CCNC(=O)CN(Cc1ccccc1)S(=O)(=O)c1ccccc1	-7	0	3	1	0	4
COc1ncnc2c1ncn2CCCN(C)CCc1ccccn1	x	-2	x	1	x	11
COC(CNC(=O)c1cccnc1)OC	10	-1	-5	4	-1	-3
COc1ccc(/C=C/C(=O)NC(=S)NNC(=O)c2cccnc2)cc1OC	4	-2	0	-2	2	38*
Cc1cccc(CN(Nc2ccccc2)c2ccccc2)n1	x	-2	x	0	x	10
SMILES	Rv3671c protease	FadD28 FP inh	Mtb bLac sens	Mtb FBA inh	Mtb UGM inh	GDH-TPI inh
COCc1ccc(C(=O)N2CCCC(N3CCN(c4cccc(Cl)c4)CC3)C2)s1 (configuration not stated)	x	-2	x	-2	x	-1
CCCCOC1NC(=O)NC(=O)C1(F)C(=O)OCC (configuration not stated)	x	0	x	-1	x	x
Cc1ccc(NC(=O)C(=O)NCc2ccc(/C=C(/C#N)C(=O)NCc3cccnc3)o2)cc1	-1	-2	6	0	2	32*
Nn1c(SCc2ccc(F)cc2)nnc1-c1ccccn1	3	-2	21	-1	4	-3
CC(C)CNC(=O)/C=C/C=C/c1ccc2c(c1)OCO2	-6	0	3	8	x	39*
Cc1cccn2c(=O)c3cc(C(=O)NC4CCCC4)n(C)c3nc12	-13	0	-2	21	2	5
COc1cc(Cn2c3ccc(NC(=O)CC(C)C(F)(F)F)cc3c(=O)n2C)ccc1F (configuration not stated)	x	-2	x	174*	x	4
O=C(N/N=C/c1ccc([N+](=O)[O-])cc1)c1cccnc1	7	-3	-3	0	0	28
COc1cccc(-c2nc3ccccc3c(=O)o2)c1	1	-5	17	2	0	-5
COc1ccccc1N1CCN(C2CCCN(S(=O)(=O)c3ccccc3)C2)CC1 (configuration not stated)	-1	-1	u	163*	1	10
CN1C(=O)N(CC(=O)N2CCN(c3ccccc3F)CC2)C(=O)C12CCCCC2	-1	-3	-3	0	1	-4
CC(C)CCN1C(=O)c2cccc3c(N)ccc(c23)C1=O	6	0	-6	-4	18*	-2
CC(C)=CCC[C@H](C)C[C@@H]1CC2=C(C(=O)OC(C)(C)O2)[C@H](c2ccc(Cl)cc2)O1	x	-4	x	-1	x	x
Cc1c(NC(=S)NC(=O)c2ccc(-c3ccc(Cl)cc3)o2)cccc1C(=O)O	-10	-1	-9	1	-2	32*
O=C(CSc1ccc2nnc(-c3cccnc3)n2n1)Nc1ccccc1F	x	-1	x	-2	x	8
Cc1cc(=O)oc2cc(OC(=O)CCN3C(=O)c4ccccc4C3=O)ccc12	-12	-2	48	+	1	6
Cc1ccc(N/C=C(/C#N)c2ccsc2)cc1	3	-2	92	-2	-2	22
Cc1ccc(NC(=O)CC2S/C(=N/N=C/c3c[nH]c4ccccc34)NC2=O)cc1 (configuration not stated)	-10	0	2	-2	-2	39*
O=C1C=C(O)CC2(CCCCC2)C1	x	-3	x	4	x	x
Cn1c(=O)c(=O)n(C)c2cc(S(=O)(=O)CCC(=O)Nc3cccc(C(F)(F)F)c3)ccc21	2	-1	0	-1	2	7
Cc1cccc(Nc2nc(-c3c(C)nc4ccccn34)cs2)c1	0	-5	3	1	-1	7
COc1ccc(/C=N/N2C(=N)SCC2=O)cc1	1	-4	22	0	3	49*
CN(C)c1oc(-c2ccco2)nc1C#N	1	0	-6	127*	1	16

Compound activity as filed in PubChem BioAssay.
